# Test results from the supplement of paper PMC11732987, “Enantioselective OTUD7B fragment discovery through chemoproteomics screening and high-throughput optimisation” (Communications Chemistry, 2025).
# Unmarked numbers belong to inactive results.
# Columns and labels:
# Assay in all cases: log2 ratio of Biotin-Ahx-Ub-VS probe labelling (compound/DMSO); higher = less target engagement, active = hit call of the paper (q ≤ 0.05, log2 ratio ≤ -1)
# Settings in all cases: treatment time: 3 h
# [1] = compound: CN(Cc1cccc(Br)c1)C(=O)CCl
# Method in brief: (§1)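 Compound at 50 or 200 µM, or DMSO, was applied for 3 h in triplicate to HEK293T lysate (495 µg per sample, Tris/CHAPS/IGEPAL buffer with protease inhibitors), after which Biotin-Ahx-Ub-VS was added at 0.5 µM final for 1 h. The labelled DUBs were pulled down with NeutrAvidin, digested with LysC and trypsin, and run by diaPASEF LC-MS/MS. Ratios are averaged base-two logs of compound over DMSO from median-normalised label-free quantities by unpaired t-test, counting only proteins with at least 2 unique peptides.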
# [2] = compound: CN(Cc1cccc(OCc2ccccc2C)c1)C(=O)CCl
# Method in brief: as §1
# [3] = compound: CN(Cc1ccccc1)C(=O)CCl
# Method in brief: as §1
# [4] = compound: COc1ccc(CN(C)C(=O)CCl)cc1
# Method in brief: as §1
# [5] = compound: COc1cccc(CN(CCCc2ccccc2)C(=O)CCl)c1
# Method in brief: as §1
# [6] = compound: ClCC(=O)N1CCc2cc(Cl)c(Cl)cc2C1
# Method in brief: as §1
# [7] = compound: ClCC(=O)N1CCc2nc(ncc2C1)-c1ccccc1
# Method in brief: as §1
# [8] = compound: ClCC(=O)N1CCc2nocc2C1
# Method in brief: as §1
# [9] = compound: ClCC(=O)N1CCc2scc(Br)c2C1
# Method in brief: as §1
# [10] = compound: ClCC(=O)NC(C1CCCC1)c1cccs1
# Method in brief: as §1
# [11] = compound: ClCC(=O)NC1CCCc2ccccc12
# Method in brief: as §1
# [12] = compound: ClCC(=O)NC1CCOc2ccc(Cl)cc12
# Method in brief: as §1
# [13] = compound: ClCC(=O)NC1CCSc2ccccc12
# Method in brief: as §1
# [14] = compound: ClCC(=O)N[C@H]1CCCc2ccccc12
# Method in brief: as §1
# [15] = compound: Fc1ccc(N2CCN(c3nc4c(CN(C(CCl)=O)CC4)cn3)CC2)cc1.Cl.Cl
# Method in brief: as §1
# Chain of UniProt Q9UPT9 (Q9UPT9 whole entry): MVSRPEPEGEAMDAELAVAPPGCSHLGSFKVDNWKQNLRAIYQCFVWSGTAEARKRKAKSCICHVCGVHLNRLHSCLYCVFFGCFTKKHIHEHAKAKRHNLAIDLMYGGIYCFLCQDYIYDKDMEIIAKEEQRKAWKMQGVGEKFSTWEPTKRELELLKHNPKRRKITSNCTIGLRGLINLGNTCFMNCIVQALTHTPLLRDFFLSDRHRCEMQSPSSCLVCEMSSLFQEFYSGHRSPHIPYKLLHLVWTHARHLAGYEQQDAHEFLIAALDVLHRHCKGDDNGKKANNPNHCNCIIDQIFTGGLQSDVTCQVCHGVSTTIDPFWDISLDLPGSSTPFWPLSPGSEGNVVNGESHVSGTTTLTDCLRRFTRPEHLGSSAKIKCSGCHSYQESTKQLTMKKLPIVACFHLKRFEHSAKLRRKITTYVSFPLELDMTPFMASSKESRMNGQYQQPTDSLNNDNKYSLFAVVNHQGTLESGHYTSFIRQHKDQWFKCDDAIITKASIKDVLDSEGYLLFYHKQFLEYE
# Chain of UniProt Q9Y5K5 (Q9Y5K5 whole entry): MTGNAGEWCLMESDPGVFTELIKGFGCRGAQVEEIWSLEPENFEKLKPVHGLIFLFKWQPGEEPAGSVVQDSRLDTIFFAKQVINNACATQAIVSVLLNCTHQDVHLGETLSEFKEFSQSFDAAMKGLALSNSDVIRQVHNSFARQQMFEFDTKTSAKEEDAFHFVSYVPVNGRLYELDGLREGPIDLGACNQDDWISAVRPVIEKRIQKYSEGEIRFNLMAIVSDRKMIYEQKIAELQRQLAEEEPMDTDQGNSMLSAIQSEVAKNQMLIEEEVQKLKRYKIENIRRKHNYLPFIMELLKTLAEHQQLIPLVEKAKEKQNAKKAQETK
# Chain of UniProt Q96JH7 (Q96JH7 whole entry): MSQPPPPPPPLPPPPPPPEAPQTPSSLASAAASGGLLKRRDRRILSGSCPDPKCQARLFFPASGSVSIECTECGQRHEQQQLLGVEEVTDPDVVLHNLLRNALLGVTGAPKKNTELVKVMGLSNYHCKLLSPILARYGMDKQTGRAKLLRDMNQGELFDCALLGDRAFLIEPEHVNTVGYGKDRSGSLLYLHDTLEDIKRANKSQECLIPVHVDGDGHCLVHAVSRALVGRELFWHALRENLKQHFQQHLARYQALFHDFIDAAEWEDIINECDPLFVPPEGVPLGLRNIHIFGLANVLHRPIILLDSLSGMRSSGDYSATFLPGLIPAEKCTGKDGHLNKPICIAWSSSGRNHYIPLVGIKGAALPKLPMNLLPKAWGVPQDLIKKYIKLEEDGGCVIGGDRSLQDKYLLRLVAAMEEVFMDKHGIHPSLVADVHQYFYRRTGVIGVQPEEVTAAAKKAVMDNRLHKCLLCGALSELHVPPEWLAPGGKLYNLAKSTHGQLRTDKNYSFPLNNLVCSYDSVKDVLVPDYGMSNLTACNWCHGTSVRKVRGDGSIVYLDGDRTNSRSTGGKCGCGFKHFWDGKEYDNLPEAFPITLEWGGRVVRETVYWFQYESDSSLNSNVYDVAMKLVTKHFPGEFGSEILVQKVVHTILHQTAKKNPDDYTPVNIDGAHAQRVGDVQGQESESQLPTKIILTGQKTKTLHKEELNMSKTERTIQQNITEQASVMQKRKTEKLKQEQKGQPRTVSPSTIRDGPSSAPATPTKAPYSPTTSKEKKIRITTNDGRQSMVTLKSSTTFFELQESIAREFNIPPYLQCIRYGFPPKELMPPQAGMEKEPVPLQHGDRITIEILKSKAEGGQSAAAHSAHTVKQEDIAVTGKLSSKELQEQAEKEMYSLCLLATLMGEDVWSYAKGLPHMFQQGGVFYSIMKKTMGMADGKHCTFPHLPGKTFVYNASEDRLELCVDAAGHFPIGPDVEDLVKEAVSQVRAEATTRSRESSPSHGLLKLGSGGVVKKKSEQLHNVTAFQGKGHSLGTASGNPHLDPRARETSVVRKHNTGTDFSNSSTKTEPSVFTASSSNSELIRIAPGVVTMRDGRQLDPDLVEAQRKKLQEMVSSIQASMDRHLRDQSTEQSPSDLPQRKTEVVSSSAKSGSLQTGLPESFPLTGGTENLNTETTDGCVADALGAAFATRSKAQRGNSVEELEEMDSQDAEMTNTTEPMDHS
# Chain of UniProt Q9NP73 (Q9NP73 whole entry): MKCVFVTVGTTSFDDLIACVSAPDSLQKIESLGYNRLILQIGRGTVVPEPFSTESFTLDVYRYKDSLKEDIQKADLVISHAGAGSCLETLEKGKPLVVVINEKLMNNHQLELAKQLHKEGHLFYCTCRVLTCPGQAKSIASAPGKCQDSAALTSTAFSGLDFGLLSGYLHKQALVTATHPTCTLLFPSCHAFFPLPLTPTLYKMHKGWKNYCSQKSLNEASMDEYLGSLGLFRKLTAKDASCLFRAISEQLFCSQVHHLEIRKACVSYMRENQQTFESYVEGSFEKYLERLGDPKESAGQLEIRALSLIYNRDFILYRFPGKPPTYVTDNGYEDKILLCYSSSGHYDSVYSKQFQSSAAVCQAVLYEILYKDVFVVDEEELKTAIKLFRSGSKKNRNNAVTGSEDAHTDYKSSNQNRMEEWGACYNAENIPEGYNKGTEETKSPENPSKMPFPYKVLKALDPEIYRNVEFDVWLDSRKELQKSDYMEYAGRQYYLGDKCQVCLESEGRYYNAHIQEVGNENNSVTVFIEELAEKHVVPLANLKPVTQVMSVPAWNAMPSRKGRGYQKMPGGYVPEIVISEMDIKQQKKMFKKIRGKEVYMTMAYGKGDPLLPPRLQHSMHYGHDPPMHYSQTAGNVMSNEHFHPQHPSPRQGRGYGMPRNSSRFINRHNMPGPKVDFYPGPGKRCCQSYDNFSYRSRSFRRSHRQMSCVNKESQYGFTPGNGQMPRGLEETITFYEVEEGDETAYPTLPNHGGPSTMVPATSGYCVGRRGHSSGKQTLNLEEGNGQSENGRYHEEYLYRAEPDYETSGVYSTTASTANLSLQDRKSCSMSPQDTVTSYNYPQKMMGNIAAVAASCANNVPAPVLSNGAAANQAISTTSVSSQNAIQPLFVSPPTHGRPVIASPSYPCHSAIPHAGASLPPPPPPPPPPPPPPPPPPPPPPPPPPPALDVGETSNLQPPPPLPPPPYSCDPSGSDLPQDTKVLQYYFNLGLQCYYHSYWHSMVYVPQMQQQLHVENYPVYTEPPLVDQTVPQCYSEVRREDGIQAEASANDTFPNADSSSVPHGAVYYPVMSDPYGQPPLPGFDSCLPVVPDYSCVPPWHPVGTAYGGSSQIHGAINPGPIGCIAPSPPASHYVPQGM
# Chain of UniProt Q9P275 (Q9P275 whole entry): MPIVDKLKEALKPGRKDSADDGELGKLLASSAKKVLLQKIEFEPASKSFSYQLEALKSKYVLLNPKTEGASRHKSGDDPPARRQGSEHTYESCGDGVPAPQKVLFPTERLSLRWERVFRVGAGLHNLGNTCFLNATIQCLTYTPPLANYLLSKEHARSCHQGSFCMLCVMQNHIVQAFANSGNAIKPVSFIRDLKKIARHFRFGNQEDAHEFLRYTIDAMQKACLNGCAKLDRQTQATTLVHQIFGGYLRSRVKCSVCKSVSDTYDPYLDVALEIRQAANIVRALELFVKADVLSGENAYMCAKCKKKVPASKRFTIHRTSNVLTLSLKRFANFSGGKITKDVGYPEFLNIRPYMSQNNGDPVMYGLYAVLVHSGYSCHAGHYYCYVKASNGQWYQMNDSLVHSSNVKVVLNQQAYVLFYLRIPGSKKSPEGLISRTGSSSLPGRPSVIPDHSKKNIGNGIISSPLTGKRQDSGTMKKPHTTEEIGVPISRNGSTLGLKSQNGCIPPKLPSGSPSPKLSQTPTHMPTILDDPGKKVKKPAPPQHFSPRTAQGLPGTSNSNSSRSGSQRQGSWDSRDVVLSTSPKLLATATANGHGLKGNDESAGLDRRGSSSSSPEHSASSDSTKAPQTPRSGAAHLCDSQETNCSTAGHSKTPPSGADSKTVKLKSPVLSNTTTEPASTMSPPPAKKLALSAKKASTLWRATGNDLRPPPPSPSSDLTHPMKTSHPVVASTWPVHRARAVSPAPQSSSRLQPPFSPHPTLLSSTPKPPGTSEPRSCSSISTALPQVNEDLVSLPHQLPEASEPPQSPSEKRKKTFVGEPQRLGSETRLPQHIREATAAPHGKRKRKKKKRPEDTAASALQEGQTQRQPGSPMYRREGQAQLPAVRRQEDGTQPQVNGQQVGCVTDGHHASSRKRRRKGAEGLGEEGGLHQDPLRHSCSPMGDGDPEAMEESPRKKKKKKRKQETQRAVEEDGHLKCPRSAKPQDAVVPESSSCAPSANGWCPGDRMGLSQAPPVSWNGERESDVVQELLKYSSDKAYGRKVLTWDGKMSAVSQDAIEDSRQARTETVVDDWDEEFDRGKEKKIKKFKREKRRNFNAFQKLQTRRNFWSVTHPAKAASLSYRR
# Chain of UniProt O15372 (O15372 whole entry): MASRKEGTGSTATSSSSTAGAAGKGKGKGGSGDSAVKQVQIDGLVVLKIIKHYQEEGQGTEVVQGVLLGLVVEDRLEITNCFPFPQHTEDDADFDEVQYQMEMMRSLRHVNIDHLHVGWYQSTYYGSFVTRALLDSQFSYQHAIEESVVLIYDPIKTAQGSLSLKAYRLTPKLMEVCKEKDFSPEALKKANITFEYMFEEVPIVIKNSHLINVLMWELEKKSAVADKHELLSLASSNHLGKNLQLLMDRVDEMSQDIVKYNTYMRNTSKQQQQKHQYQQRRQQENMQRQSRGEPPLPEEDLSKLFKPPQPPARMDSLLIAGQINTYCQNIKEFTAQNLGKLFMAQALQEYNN
Target,log2 ratio of Biotin-Ahx-Ub-VS probe labelling ([1]; compound concentration: 50uM),log2 ratio of Biotin-Ahx-Ub-VS probe labelling ([1]; compound concentration: 200uM),log2 ratio of Biotin-Ahx-Ub-VS probe labelling ([2]; compound concentration: 50uM),log2 ratio of Biotin-Ahx-Ub-VS probe labelling ([2]; compound concentration: 200uM),log2 ratio of Biotin-Ahx-Ub-VS probe labelling ([3]; compound concentration: 50uM),log2 ratio of Biotin-Ahx-Ub-VS probe labelling ([3]; compound concentration: 200uM),log2 ratio of Biotin-Ahx-Ub-VS probe labelling ([4]; compound concentration: 50uM),log2 ratio of Biotin-Ahx-Ub-VS probe labelling ([4]; compound concentration: 200uM),log2 ratio of Biotin-Ahx-Ub-VS probe labelling ([5]; compound concentration: 50uM),log2 ratio of Biotin-Ahx-Ub-VS probe labelling ([5]; compound concentration: 200uM),log2 ratio of Biotin-Ahx-Ub-VS probe labelling ([6]; compound concentration: 50uM),log2 ratio of Biotin-Ahx-Ub-VS probe labelling ([6]; compound concentration: 200uM),log2 ratio of Biotin-Ahx-Ub-VS probe labelling ([7]; compound concentration: 50uM),log2 ratio of Biotin-Ahx-Ub-VS probe labelling ([7]; compound concentration: 200uM),log2 ratio of Biotin-Ahx-Ub-VS probe labelling ([8]; compound concentration: 50uM),log2 ratio of Biotin-Ahx-Ub-VS probe labelling ([8]; compound concentration: 200uM),log2 ratio of Biotin-Ahx-Ub-VS probe labelling ([9]; compound concentration: 50uM),log2 ratio of Biotin-Ahx-Ub-VS probe labelling ([9]; compound concentration: 200uM),log2 ratio of Biotin-Ahx-Ub-VS probe labelling ([10]; compound concentration: 50uM),log2 ratio of Biotin-Ahx-Ub-VS probe labelling ([10]; compound concentration: 200uM),log2 ratio of Biotin-Ahx-Ub-VS probe labelling ([11]; compound concentration: 50uM),log2 ratio of Biotin-Ahx-Ub-VS probe labelling ([11]; compound concentration: 200uM),log2 ratio of Biotin-Ahx-Ub-VS probe labelling ([12]; compound concentration: 50uM),log2 ratio of Biotin-Ahx-Ub-VS probe labelling ([12]; compound concentration: 200uM),log2 ratio of Biotin-Ahx-Ub-VS probe labelling ([13]; compound concentration: 50uM),log2 ratio of Biotin-Ahx-Ub-VS probe labelling ([13]; compound concentration: 200uM),log2 ratio of Biotin-Ahx-Ub-VS probe labelling ([14]; compound concentration: 50uM),log2 ratio of Biotin-Ahx-Ub-VS probe labelling ([14]; compound concentration: 200uM),log2 ratio of Biotin-Ahx-Ub-VS probe labelling ([15]; compound concentration: 50uM),log2 ratio of Biotin-Ahx-Ub-VS probe labelling ([15]; compound concentration: 200uM)
USP5 (UniProt P45974),0.304,0.538,-0.113,-0.0873,-0.0827,-0.00169,-0.0203,0.204,0.212,0.11,0.412,-0.121,0.389,0.254,0.00846,0.00188,0.214,0.0804,0.00222,-0.112,0.0451,0.134,0.0362,-0.0604,0.236,-0.0467,0.0744,-0.095,0.22,-0.287
USP4 (UniProt Q13107),-0.457,0.551,0.0716,-1.72 (active),-0.596,-0.256,-0.643,0.475,0.418,-0.294,0.245,-1.88 (active),0.281,-1.65 (active),-0.605,0.447,0.067,-0.445,-1.38 (active),-0.493,0.337,-0.155,-0.21,0.596,-0.0317,-0.104,-0.54,-0.195,-0.32,0.659
PRPF8 (UniProt Q6P2Q9),-0.00418,0.0824,-0.075,0.0126,-0.0842,0.108,0.0375,0.065,0.00751,0.0603,0.0965,0.0914,0.046,0.0608,-0.0702,0.00362,-0.00317,0.0413,0.122,-0.028,-0.0294,-0.0682,-0.217,-0.0207,0.0298,-0.0215,0.0787,-0.0553,-0.0417,-0.137
OTUD7B (UniProt Q6GQQ9),-0.428,-1.07 (active),-0.878,-2.2 (active),-0.664,-1.45 (active),-0.435,-0.811,-0.145,-0.385,-0.244,-1.67 (active),-0.213,-1.67 (active),-1.21 (active),-3.03 (active),-0.654,-2.61 (active),-0.987,-2.95 (active),-4.5 (active),-5.65 (active),-2.75 (active),-5.2 (active),-3.62 (active),-5.08 (active),-5.19 (active),-5.13 (active),-0.187,-1.57 (active)
USP22 (UniProt Q9UPT9),-0.105,0.476,-0.278,-0.429,-0.208,-0.176,-0.0376,-0.15,-0.102,-0.225,-0.0223,-0.226,-0.0429,-0.339,0.0391,-0.233,-0.0943,-0.362,-0.0796,-0.154,-0.085,-0.0777,-0.0691,-0.277,0.136,-0.123,0.101,-0.302,-0.16,-0.168
USP36 (UniProt Q9P275),-0.113,-0.219,-0.207,-0.146,-0.167,-0.139,-0.166,-0.1,-0.116,-0.158,-0.152,0.149,-0.0391,-0.252,-0.06,-0.0333,0.0162,0.122,-0.296,-0.0298,0.0611,0.171,-0.00761,-0.088,0.158,0.1,-0.0619,-0.0962,-0.181,-0.183
EIF3H (UniProt O15372),-0.0499,-0.495,-0.0626,-0.0695,-0.0247,-0.0426,-0.128,0.0275,0.0566,0.0114,-0.344,0.309,-0.162,0.025,0.0895,-0.349,-0.0247,0.0406,-0.136,0.0107,-0.0316,-0.379,-0.141,-0.0932,-0.0985,-0.00068,-0.109,0.0728,0.0328,-0.126
USP54 (UniProt Q70EL1),0.085,-0.845,-1.29 (active),-0.985,-0.885,-0.551,-0.773,-2.33 (active),-0.358,-2.68 (active),-0.895,-2.65 (active),-0.823,-2.39 (active),-0.519,-1.77 (active),-0.124,-2.07 (active),0.0591,0.198,-0.548,0.0905,0.326,0.176,0.0467,0.0947,-1.58 (active),-0.206,-0.663,0.547
ALG13 (UniProt Q9NP73),0.0661,-0.148,0.469,-0.522,0.171,0.0619,0.45,0.0354,0.162,-0.285,0.247,0.454,0.157,-0.117,0.493,-0.0466,0.393,0.369,-0.273,0.0789,0.298,0.114,0.599,0.0386,0.273,-0.0598,0.244,0.344,0.0824,0.24
VCPIP1 (UniProt Q96JH7),-0.446,-0.887,-0.755,-1.2 (active),-0.563,-0.709,-0.548,-0.854,-0.299,-1.11 (active),-0.374,-0.407,-0.105,-0.284,-0.319,-0.484,-0.213,-0.677,-0.515,-0.426,-0.592,-1.1 (active),-0.668,-0.836,-0.427,-1.2 (active),-0.287,-0.962,-0.145,-0.737
UCHL5 (UniProt Q9Y5K5),-0.213,-0.442,-0.735,-1.33 (active),-0.356,-0.432,-0.288,-0.317,-0.37,-1.17 (active),-0.0548,-1.36 (active),0.0333,-0.459,-0.287,-0.349,-0.0669,-0.74,-0.0991,-0.214,-0.182,-0.0853,-0.308,-0.472,0.0503,-0.365,-0.0983,-0.443,-0.226,-1.37 (active)
